Assay outcomes (PubChem BioAssay)
FMDV antiviral – High Throughput Screening for Foot and Mouth Disease Virus Antivirals. FMDV antiviral cell-based qHTS. Potency, µM (doses to about 57.9 µM), actives largely listed as inhibitors. actives 1.2% (n = 410,000). AID 1159524, 2015; calls by dose curve; tested in HEK293T cells; also: read-out not given here; nearly all actives have a fitted effect of over 45% in size
HCMV antiviral – qHTS Assay for inhibitors of the human cytomegalovirus (HCMV); actives 4.5% (n = 410,000); AID 1259415, 2018; HFF cells, HCMV-luciferase reporter, 72 h; stronger effect = lower value; activity change, negative = inhibition, % at 57.5 µM; in the data active = activity change below about -60%; inconclusive = no clear call, values can overlap the other calls; inactive = above about -39%
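Two compound doses tested in HFFs infected with HCMV-luciferase, MOI 1 PFU/cell, 72 h at 37C. Lysate luminescence read with OneGlo; data normalized against buffer-only and 10uM Salinomycin inhibitor controls.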
Lassa entry inh – qHTS for Inhibitors of binding or entry into cells for Lassa Virus. Lassa virus pseudotype entry inhibition, cell reporter. actives 1.2% (n = 300,000). Potency, µM (titrated, usually from 37.9 µM), most hits filed as inhibitors; calls by dose curve; tested in HEK293 cells; also: nearly all actives have a fitted effect of over 50% in size
MARV entry inh – qHTS for inhibitors of binding or entry into cells for Marburg Virus; Marburg virus pseudotyped entry inhibition, cell reporter; Potency, µM (series often up to 37.8 µM), usual class: inhibitors; actives 1.8% (n = 300,000); calls by dose curve; tested in HEK293 cells
Hits are given with their value; n = inactive; u = inconclusive; x = not tested or not shown; ! = repeats disagree. Hits are enriched below; roughly 6.2% of the tested compounds scored in any of these assays.

SMILES	FMDV antiviral	HCMV antiviral	Lassa entry inh	MARV entry inh
CC(C)=CCCC1(C)C=Cc2c(c(C)cc3c2[nH]c2cc(O)ccc23)O1 (stereo unspecified)	n	-104	x	x
O=C(c1ccc(CSc2nc3ccncc3n2Cc2ccccc2F)cc1)N1CCCCC1	n	-62	x	n
COc1ccc(C(O)(C2CCCCC2)C(CN2CCOCC2)c2ccccc2)cc1 (stereo unspecified)	n	-61	x	x
Cc1ccc2oc(C(=O)Nc3nnc(C)s3)c(C)c2c1	n	n	u	n
COc1ccc(C2C(C(=O)c3cccs3)=C(O)C(=O)N2Cc2cccnc2)cc1OC (stereo unspecified)	n	n	n	n
CCOC(=O)c1ccc(N2N=C(C)/C(=C/C=C/c3ccco3)C2=O)cc1	n	n	u	n
COc1ccc(CC(=O)OCc2cc3cccc(C)c3[nH]c2=O)cc1	n	n	n	n
O=C(N/N=C/c1ccccc1[N+](=O)[O-])c1ccc(CN2CCOCC2)cc1	n	n	n	n
CCC(C)NC(=O)C(Cc1ccccc1)n1cccc1 (stereo unspecified)	n	n	x	x
CS(=O)(=O)N1CCN=C1SCc1ccc(Br)cc1	n	u	x	x
O=C(CN1CCC(n2nnc3cc(F)ccc32)CC1)NC1CC1	n	n	n	n
COc1cccc(/C=N/NC(=O)c2ccc3nc[nH]c3c2)c1O	n	n	x	x
CCN(CC)S(=O)(=O)c1cccc(-c2nnc(SCCOc3ccc(Cl)cc3)o2)c1	u	n	u	u
COc1ccc2c(C)nc(Nc3nc(-c4ccccc4)cc(=O)[nH]3)nc2c1	n	-93.3	4.61µM	u
CN(NC1OC(=O)c2ccccc21)c1ccc(C(F)(F)F)cc1[N+](=O)[O-] (stereo unspecified)	n	n	n	n
COc1ccc(NC(=S)N2CCN(C/C=C/c3ccccc3)CC2)c(OC)c1	n	u	n	n
Cn1cc(SCC(=O)N2CCN(c3ccccc3)CC2)c2ccccc21	n	-84.4	x	x
CCOc1ccc(N(CC(=O)Nc2cccc(OC)c2)S(=O)(=O)c2c(C)noc2C)cc1	u	-62	x	n
Cc1nc(-c2ccc(NC(=O)C(C)(C)C)cc2)c(-c2ccccc2)o1	n	n	n	u
CC(NC(=O)/C(C#N)=C/c1cn[nH]c1-c1ccccc1)c1ccccc1 (stereo unspecified)	n	n	11µM	u
O=C(CSc1nc(O)c(C(c2ccccc2)c2ccccc2)c(=O)[nH]1)N1CCOCC1	n	n	n	n
O=C(NCc1ccc(Cl)cc1Cl)Nc1nc([C@@H]2O[C@H](CO)[C@@H](O)[C@H](O)[C@H]2O)cs1	n	n	x	x
CCOc1ccc(CSC2=NCCN2)cc1[N+](=O)[O-]	n	n	u	4µM
O=C(NCCc1ccc(Cl)cc1)C(=O)NCC(c1ccco1)S(=O)(=O)c1ccc(Cl)cc1 (stereo unspecified)	n	-81	n	x
CCCN(CCC)S(=O)(=O)c1ccc(C(=O)NCc2ccco2)cc1	n	n	0.79µM	n
SMILES	FMDV antiviral	HCMV antiviral	Lassa entry inh	MARV entry inh
CCc1ccc(NC(=O)c2ccc3c(c2)CCN3S(C)(=O)=O)cc1	n	n	x	x
O=C(COC(=O)/C=C/c1ccc(OC(F)F)cc1)NCc1cccs1	n	-64	u	n
CCN(CC)S(=O)(=O)c1ccc(C)c(NC(=S)N2CCN(Cc3ccc4c(c3)OCO4)CC2)c1	20µM	-99	u	u
FC(F)Oc1ccc(/C=N/n2c(Cc3ccc(Br)cc3)n[nH]c2=S)cc1	n	n	5µM	n
CCOc1cc(/C=N/Nc2ccc(C(=O)O)cc2)ccc1OC(=O)c1ccccc1C	n	n	x	x
COc1ccc(-n2nc(C(=O)N3CCCC(C)C3)c3c4ccccc4n(C)c3c2=O)cc1 (stereo unspecified)	n	n	n	n
Cc1ccc(S(=O)(=O)Nc2cc(C(=O)NCCN(C)C)ccc2N2CCCC2)cc1	n	n	x	x
O=C(NCCCN1CCN(Cc2ccccc2Cl)CC1)Nc1ccccc1	n	n	n	n
CCOc1ccccc1CN(Cc1ccco1)S(=O)(=O)c1ccc(-n2cnnn2)c(OC)c1	n	-74	u	u
Cn1cnc([N+](=O)[O-])c1Oc1cccc2ccccc12	28µM	n	n	u
Cc1cc(C)cc(N(CC(=O)NCc2ccc(F)cc2)C(=O)c2snc(C(N)=O)c2N)c1	n	n	u	u
Nc1cc2nsnc2cc1Br	u	-107	n	u
Cc1ccc(NC(=O)[C@H](NC(=O)[C@@H]2Cc3ccccc3CN2)c2ccccc2)cc1C	n	x	x	x
Cc1nn(C(C)C(=O)Nc2ccccc2Cl)c(=O)c2nn(-c3ccccc3)c(C)c12 (stereo unspecified)	n	-61.6	u	u
CCOc1ccc(/C=C2\C(=O)c3ccccc3OC2c2ccccc2)cc1 (stereo unspecified)	n	-99.0	u	n
CC[N+](CC)(CC)CCOc1ccc(/C=C/c2ccccc2)cc1	u	-99	x	x
COc1ccc(C(=O)Nn2c(SCC(=O)NCc3ccco3)nc3ccccc3c2=O)cc1	14µM	-73	1µM	0.4µM
O=C1O/C(=C/Br)CCC1c1cccc2ccccc12 (stereo unspecified)	x	x	21µM	10µM
FC(F)(F)c1nc2ccccc2n2c(-c3ccc(Cl)cc3Cl)nnc12	n	n	n	n
O=C(Cn1c(=O)oc2ccccc21)Nc1ccccc1Cl	n	n	n	n
CCOc1ccc(S(=O)(=O)Nc2cnc3ccccc3c2)cc1	n	-79.4	u	n
CCN1CCS/C1=C\C=C\C1=[N+](CC)CCS1	u	-104	x	2.5µM
Cc1ccc(N(NC(=O)C(O)(c2ccccc2)c2ccccc2)C(=O)CCl)cc1	8.9µM	-99	u	13µM
O=C(Cc1ccc(F)cc1)Nc1ccc2[nH]ncc2c1	n	n	n	n
CCNC(=S)N/N=C/c1ccc(C(=O)O)cc1	n	n	u	n
SMILES	FMDV antiviral	HCMV antiviral	Lassa entry inh	MARV entry inh
COc1ccc(N2C3=[N+](CCCC3)CC2(C)O)cc1 (stereo unspecified)	n	-77.9	n	n
CCCCNC(=O)CC1N=C2c3ccccc3N=C(SCC(=O)Nc3ccc(OC)cc3)N2C1=O (stereo unspecified)	n	n	n	n
COc1cc2ccccc2cc1C(=O)Nc1cc(C)ccn1	n	n	n	u
COc1ccc(O)c(/C=N/NS(=O)(=O)c2ccc(C)cc2)c1	n	n	n	u
COc1cccc(NC(=O)CSc2c3c(nc4ccccc24)CCCC3)c1	31.6µM	n	u	u
CC1CCCN(c2ccc([N+](=O)[O-])cc2C(=O)c2ccccc2)C1 (stereo unspecified)	u	-74	u	u
CN(C)c1ccc(C=C(C#N)C#N)cc1	n	n	n	u
Cc1c(NC(=S)N/N=C/C=C/c2ccc([N+](=O)[O-])cc2)c(=O)n(-c2ccccc2)n1C	u	-102.8	n	n
Cn1cccc1/C=C1\C(=O)NC(=O)N(Cc2ccccc2)C1=O	n	-65	n	n
COc1ccc(F)cc1C(=O)C1CCCN(Cc2cccn2-c2ccccn2)C1 (stereo unspecified)	n	u	10µM	u
COc1ccc(CC(=O)NCC(c2cccs2)S(=O)(=O)c2ccc(F)cc2)cc1 (stereo unspecified)	n	n	n	x
Cc1cccc(CN2C(=O)c3ccccc3Sc3ccc(C(=O)NCCCN4CCOCC4)cc32)c1	n	-63.6!	n	x
CC(C)NS(=O)(=O)c1ccc(NC(=O)C(C)OC(=O)CCCOc2ccccc2)cc1 (stereo unspecified)	n	n	n	n
COC(=O)c1cc2oc3ccccc3c2n1CC(=O)Nc1ccc(OC)c(OC)c1OC	n	n	x	u
Cc1ccc(NCc2cccn2-c2nnc(N3CCC(C(=O)NCCC(C)C)CC3)s2)cc1	u	-67	x	n
